Test results as given in publication PMC4336329 (PLoS ONE, 2015).
About 14,000 (4.5%) of roughly 310,000 compounds showed an effect of 50% or more. The effect is printed as a negative number. For the sample, strong results were picked, then their nearest neighbours and some compounds at random.

The compounds below were run against human ether-à-go-go-related gene (hERG) potassium channel (human, UniProt Q12809) (assay: primary screen, population patch clamp on CHO cells stably expressing hERG; higher = less effect of the substance).
human ether-à-go-go-related gene (hERG) potassium channel, sequence (Q12809 whole entry, looked up): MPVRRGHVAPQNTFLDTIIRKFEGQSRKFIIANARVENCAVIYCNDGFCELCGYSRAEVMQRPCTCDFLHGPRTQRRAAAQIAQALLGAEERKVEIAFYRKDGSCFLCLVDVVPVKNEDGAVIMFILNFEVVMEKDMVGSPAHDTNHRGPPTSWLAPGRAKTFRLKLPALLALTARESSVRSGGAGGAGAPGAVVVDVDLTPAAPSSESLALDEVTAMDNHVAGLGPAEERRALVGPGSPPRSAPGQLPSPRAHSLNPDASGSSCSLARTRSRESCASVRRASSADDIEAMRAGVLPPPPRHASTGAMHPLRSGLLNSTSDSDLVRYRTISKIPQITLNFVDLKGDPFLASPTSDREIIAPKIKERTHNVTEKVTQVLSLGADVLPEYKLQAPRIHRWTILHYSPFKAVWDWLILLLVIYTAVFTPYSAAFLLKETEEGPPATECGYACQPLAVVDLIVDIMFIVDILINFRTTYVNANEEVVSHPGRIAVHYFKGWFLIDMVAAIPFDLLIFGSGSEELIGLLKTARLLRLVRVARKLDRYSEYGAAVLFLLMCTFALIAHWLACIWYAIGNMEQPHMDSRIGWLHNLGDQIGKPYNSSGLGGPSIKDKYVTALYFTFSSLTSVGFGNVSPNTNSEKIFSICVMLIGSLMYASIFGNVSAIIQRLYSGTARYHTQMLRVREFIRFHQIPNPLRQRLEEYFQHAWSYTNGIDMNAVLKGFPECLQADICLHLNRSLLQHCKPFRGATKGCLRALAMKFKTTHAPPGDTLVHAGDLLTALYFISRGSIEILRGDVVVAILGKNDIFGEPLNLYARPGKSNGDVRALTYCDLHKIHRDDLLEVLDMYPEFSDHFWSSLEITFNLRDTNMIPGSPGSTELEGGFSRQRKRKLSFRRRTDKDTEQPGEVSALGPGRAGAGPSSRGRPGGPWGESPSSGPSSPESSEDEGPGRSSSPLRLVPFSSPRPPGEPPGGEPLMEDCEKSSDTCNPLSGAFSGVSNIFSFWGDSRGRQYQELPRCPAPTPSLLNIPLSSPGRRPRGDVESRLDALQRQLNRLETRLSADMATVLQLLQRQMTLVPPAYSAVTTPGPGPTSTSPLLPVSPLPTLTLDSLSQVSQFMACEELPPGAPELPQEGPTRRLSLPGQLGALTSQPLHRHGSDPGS
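Also: peak tail current of the secondary pulse compared with the same well before compound.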

Row | Compound | hERG current change (%, negative = inhibition) at 10uM [%]
1 | CC(C)C[C@H]1CN=C(Nc2ccccc2)N1CC1CCCCC1 | -45.7
2 | O=C(Cc1ccc([N+](=O)[O-])cc1)OCc1ccc([N+](=O)[O-])cc1 | 19.2
3 | Cc1ccc(Cc2c(C)nc3nc(SCC(=O)NCCCN4CCCC4)nn3c2C)cc1 | -28.4
4 | CSC(=NC#N)N1CCN(c2ccc(Cl)cc2)CC1 | -38.3
5 | CC(C)(C)c1ccc(C(=O)NNC(=O)c2ccncc2)cc1 | 15.5
6 | COc1cc(C(=O)NCc2ccco2)c(Br)c(OC)c1OC | -4.22
7 | CCOC(=O)N1CCC(n2c(SCC(=O)NCc3ccccc3)nc3ccccc3c2=O)CC1 | -46.6
8 | CCOc1ccc(NC(=O)C2CCCN(C(=O)Nc3ccccc3)C2)cc1 (stereo not shown) | 2.35
9 | CCCCn1c(N)c(N(CCOC)C(=O)c2ccco2)c(=O)[nH]c1=O | 0.12
10 | Cc1cccc(N(Cc2ccccc2)C(=O)c2cc(S(=O)(=O)N3CCOCC3)ccc2F)c1 | -5.69
11 | Cc1sc2ncnc(NCC(c3ccco3)N(C)C)c2c1C.O=C(O)C(=O)O (stereo not shown) | -33.7
12 | OCCCNc1cc(-c2ccnc(Nc3cccc(Cl)c3)n2)ccn1 | -30.3
13 | CCCn1c(=N)c(S(=O)(=O)c2ccc(F)cc2)cc2c(=O)n3ccccc3nc21 | -8.53
14 | COc1ccc(Cc2noc(CN3CCCN(C4Cc5ccccc5C4)CC3)n2)cc1OC | -67
15 | COc1ccc(C(=O)Nc2ccccc2)cc1NC(=O)c1ccc([N+](=O)[O-])cc1 | -56.8
16 | CN1CCC(=O)N([C@H](CO)Cc2ccccc2)CC1 | 12
17 | O=C(CCN1CCCCCC1)Nc1ccc2c(c1)OCCO2.O=C(O)C(=O)O | -1.98
18 | COc1cccc(CN(C)C(=O)c2ccc(OCC(=O)Nc3cccc(C(F)(F)F)c3)c(OC)c2)c1 | -26.2
19 | O=C(NCCC(=O)N(Cc1ccco1)Cc1cccs1)c1ccccc1Cl | -16.5
20 | CCn1c(C)c(C(=O)O)c2cc(OC)ccc21 | 6.41
21 | O=C(c1cccs1)N1CCCC(c2nc3c(nnn3Cc3cccc(Cl)c3)c(=O)[nH]2)C1 (stereo not shown) | -36.6
22 | CCN(Cc1cnn(C)c1)C(=O)c1ccc(OC2CCN(S(=O)(=O)N(C)C)CC2)cc1 | 19.1

Row | Compound | hERG current change (%, negative = inhibition) at 10uM [%]
23 | COc1cc(C(=O)Nc2ccc3c(c2)Cc2ccccc2-3)cc(OC)c1OC | 0.538
24 | CC(C)COC(=O)C(C#N)c1nc2ccccc2nc1N1CCN(Cc2ccccc2)CC1 (stereo not shown) | -12
25 | O=C(NCC(O)c1ccccc1)c1ccc(Cl)c(S(=O)(=O)N2CCCC2)c1 (stereo not shown) | -0.367
26 | Cl.Fc1ccc(CN2C3=NCCN3c3ccccc32)cc1 | -54.9
27 | CCC(C(=O)Nc1cc(C)cc(C)n1)c1ccccc1 (stereo not shown) | -23.6
28 | CN(CCOc1ccc(Cl)cc1)C(=O)C1CCN(C(=O)c2ccc(Cl)cc2)CC1 | -75.4
29 | COc1cccc(NC(=S)N(CCCN2CCOCC2)Cc2cn(C)c3ccccc23)c1 | -10.7
30 | CN(C)S(=O)(=O)c1cc(C(=O)OCCn2cnc3c2c(=O)n(C)c(=O)n3C)ccc1Cl | -39.7
31 | Cc1cc(C)n2[nH]c(=O)c(N=Nc3cccc(C(F)(F)F)c3)c2n1 | -23.8
32 | CC1CCCN(C(=O)COC(=O)C2CCN(S(=O)(=O)c3c(Cl)cccc3Cl)CC2)C1 (stereo not shown) | -39.4
33 | CCCOC(=O)c1ccc(OCC(O)CN2CCN(C(=O)c3ccccc3)CC2)cc1.Cl (stereo not shown) | -73.7
34 | CC(C)(C)c1ccc(CCC(CC(=O)O)CC(=O)O)cc1 | -11.9
35 | CC1=C(C(=O)N2CCCC(C(=O)c3cccc(C(F)(F)F)c3)C2)OCCO1 (stereo not shown) | 2.26
36 | Cn1c(=O)c2c(nc(SCC(=O)NCC3CCCO3)n2C)n(C)c1=O (stereo not shown) | 2.28
37 | CN1CCN(S(=O)(=O)c2ccc(NC(=O)c3cccs3)cc2)CC1 | -11.3
38 | Cc1cccc(OCC(=O)N2CCC(N3CCCCCC3)CC2)c1 | -11.2
39 | CN(C)CCCO/N=C(\c1ccccc1)c1ccncc1.O=C([O-])C(=O)[O-] | 5.25
40 | Cc1ccc(CC(=O)Nc2ccc(S(=O)(=O)Nc3nccc(C)n3)cc2)cc1 | 1.2
41 | Cc1cc(C)c(C(=O)N(C)CC2CCCN(CCc3ccccc3F)C2)o1 (stereo not shown) | -70.4
42 | O=c1ccc(-c2nc3ccccc3n2Cc2ccc(Cl)cc2)c[nH]1 | -76
43 | CCOC(=O)C1(CC2CC2)CCN(Cc2cn[nH]c2-c2ccccc2)CC1 | -79.5
44 | Cc1nc2c(C)cccn2c1/C(O)=C1\C(=O)C(=O)N(CCN(C)C)C1c1ccncc1 (stereo not shown) | 4.49

Row | Compound | hERG current change (%, negative = inhibition) at 10uM [%]
45 | O=C(CN1CCN(Cc2ccc3c(c2)OCO3)CC1)Nc1cc(S(=O)(=O)N2CCCC2)ccc1Cl | -18.8
46 | COc1ccc(CNCCC(c2ccccc2)c2ccc3c(c2)OCO3)cc1.Cl (stereo not shown) | -75
47 | Cc1ccc(C2=NN(C(=O)c3ccccc3F)C(c3ccccc3F)C2)cc1 (stereo not shown) | 19
48 | COc1ccc(CN(C)Cc2ccccc2)c(OC)c1OC | -16.9
49 | Cc1cc(C)nc(N2CCC(C(=O)NC3CCCCCC3)CC2)n1 | -4.75
50 | CN(C)CCCN(C(=O)c1sc2ccccc2c1Cl)c1nc2c(F)cccc2s1.Cl | -61.9
51 | O=C(Nc1cccc(Cl)c1)c1cc([N+](=O)[O-])ccc1N1CCN(CCO)CC1 | -53
52 | COc1ccc(Br)c(C(=O)Nc2ccc(F)cc2)c1 | -0.956
53 | O=Cc1cc([N+](=O)[O-])ccc1N1CCN(Cc2ccc3c(c2)OCO3)CC1 | -67.5
54 | O=C(c1ccc(Cl)cc1)N1CCCOC1 | 15.2
55 | CCOC(=O)C1CCN(C(=O)Cn2cnc3sc(C)c(S(=O)(=O)N4CCCCC4)c3c2=O)CC1 | -35.5
56 | COc1cccc(-c2nn(CCC#N)cc2C(=O)Nc2ccccc2Cl)c1 | 5.09
57 | COc1ccc(N2CC(NC(=O)c3cccc4ccccc34)CC2=O)cc1OC (stereo not shown) | -2.85
58 | CCOc1cc2c(Cl)ncnc2c(OCC)c1OCC | 23.3
59 | O=S1(=O)c2cccc3cccc(c23)N1Cc1nnc(-c2ccccc2Br)o1 | -9.83
60 | O=C(COc1ccc(Cl)cc1)NCc1ccccc1 | -10.4
61 | CCN(CC)CCNC(=O)Cn1cnc2sc(C)c(S(=O)(=O)N3CC(C)CC(C)C3)c2c1=O (stereo not shown) | 24.8
62 | Cc1ccc(C)c(NC(=S)NCCN(C2CCCCC2)C2CCCC2)c1 | -68.5
63 | Cc1oc(-c2cccc(Cl)c2)nc1CN1CCC(C(=O)N2CCN(c3ccccn3)CC2)CC1 | -68.5
64 | CCOC(=O)C1CCN(C(=O)c2cc(S(=O)(=O)N3CCCCCC3)ccc2OC)CC1 | -50.8
65 | CC(C)C[C@H]1CN=C(Nc2ccccc2)N1CC1CCC(C)CC1 (stereo partly shown) | -50.3
66 | CCc1nnc(NC(=O)CSc2nnc(-c3ccoc3C)n2-c2ccc(C)cc2)s1 | -26.4

Row | Compound | hERG current change (%, negative = inhibition) at 10uM [%]
67 | C/C(=C\C(=O)c1cccnc1)Nc1ccc(O)cc1 | -6.35
68 | CC(=O)Nc1ccc(C(=O)OCC(=O)Nc2ccc([N+](=O)[O-])cc2C(F)(F)F)cc1 | 7.22
69 | Cc1cccc(C)c1NC(=O)CN(C)C(=O)CCc1nc2sc3c(c2c(=O)[nH]1)CCCC3 | 5.53
70 | CCc1nc(SCC(=O)Nc2nnc(CC)s2)c2c(=O)n(C)c(=O)n(C)c2n1 | 4.23
71 | O=C(NCCc1ccccc1)c1ccccc1F | 24.5
72 | CCN1CCN(c2nc3c(C)cccn3c(=O)c2/C=C(\C#N)S(=O)(=O)c2ccccc2)CC1 | -15.7
73 | c1coc(CNc2c3c(nc4ccccc24)CCC3)c1 | -78.7
74 | CC(C)=CCN1CCN(Cc2cccn2-c2nccs2)CC1CCO (stereo not shown) | -34.1
75 | COCCn1c(SCC(=O)NC2CCCC2)nc2cccnc21 | 17.1
76 | O=C(Nc1ccccc1[N+](=O)[O-])c1ccc(S(=O)(=O)N2CCCC2)cc1 | 1.84
77 | CCN1CCN(c2cc(C)c3cc(NC(=O)c4ccc(C)c(C)c4)ccc3n2)CC1 | -43.3
78 | O=C(NCCCc1ccncc1)C1CCC(=O)N(Cc2ccc(Cl)cc2)C1 (stereo not shown) | -61.1
79 | O=C(O)c1cc2n(n1)C(C(F)(F)F)CC(c1ccco1)N2 (stereo not shown) | 22.2
80 | COc1cc(/C=C/c2ccc3cccc(O)c3n2)ccc1O | -0.305
81 | CCCn1c(=O)n(C)c(=O)c2c(SCC(=O)NC34CC5CC(CC(C5)C3)C4)nc(CC(C)C)nc21 | 8.5
82 | Cc1cc(C(=O)CSc2nc(N)cc(N)n2)c(C)n1-c1cccc(C(F)(F)F)c1 | -64.4
83 | Cc1sc(N)c(C(=O)c2ccccc2Cl)c1C | 3.8
84 | COc1ccc2c(c1)c(C(O)CN1CCN(Cc3ccc4c(c3)OCO4)CC1)c(C)n2C (stereo not shown) | -11
85 | Cc1csc(NC(=O)c2cccnc2)n1 | 13.5
